Reference: PubChem BioAssay
Calls of active or inactive are those of the source. Unless noted, the rule behind the calls is not given here.

What was measured:
[1] = tested on: XIP peptide (Xip251-270) binding; test: XIP fragment 251-270 binding compounds – biochemical, small-molecule microarray, fluorescence 635/667 nm, 0.1 µg/mL protein, primary screen (AID 1182); conditions: fluorescent protein binding, 635 nm, higher = more signal, called active from +8 up or from −8 down
XIP peptide (Xip251-270) = test: compounds binding XIP fragment 251-270 – biochemical, small-molecule microarray, fluorescence 635/667 nm, 0.5 µg/mL protein, primary screen (AID 1183); conditions: fluorescence 635 nm, higher = more signal
[2] = blood-stage malaria parasite viability loss – strain 3D7, DAPI fluorescence, 100 nL, primary screen (AID 1184);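 note: parasites grown inside human red blood cells in medium with human serum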; conditions: P. falciparum 3D7 growth, 3 d, higher = more signal
[3] = target: Homeobox protein Hox-A13 (Mus musculus) (UniProt Q62424); test: disruptors of Hoxa13 oligonucleotide interaction – biochemical, fluorescence polarization, labeled oligonucleotide, primary screen (AID 1185); conditions: Hoxa13:DNA binding, 15 min, higher = more signal, called active from +8 up or from −8 down
[4] = blockers of DNA damage checkpoint Chk1 activation – imaging, HeLa, hydroxyurea, phospho-Chk1 antibody, percent positive cells, primary screen (AID 1186); conditions: hydroxyurea-induced phospho-Chk1 immunofluorescence imaging, higher = more signal
[5] = blockers of DNA damage checkpoint Chk1 activation – imaging, HeLa, hydroxyurea, phospho-Chk1 nuclear intensity, primary screen (AID 1187); conditions: hydroxyurea-induced phospho-Chk1 immunofluorescence imaging, higher = more signal

Homeobox protein Hox-A13 (Mus musculus), sequence (Q62424 whole entry, looked up): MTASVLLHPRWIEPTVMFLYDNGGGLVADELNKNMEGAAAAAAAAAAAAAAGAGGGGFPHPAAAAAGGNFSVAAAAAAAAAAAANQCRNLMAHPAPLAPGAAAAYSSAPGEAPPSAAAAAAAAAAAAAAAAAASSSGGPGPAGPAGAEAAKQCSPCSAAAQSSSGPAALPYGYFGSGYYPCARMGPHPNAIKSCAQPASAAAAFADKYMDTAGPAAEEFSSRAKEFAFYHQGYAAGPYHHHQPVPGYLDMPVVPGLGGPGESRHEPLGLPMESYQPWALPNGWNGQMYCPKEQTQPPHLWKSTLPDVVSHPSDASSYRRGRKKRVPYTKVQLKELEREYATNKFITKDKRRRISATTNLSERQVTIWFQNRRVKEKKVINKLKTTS

Compound	composite z-score [1]	composite z-score (XIP peptide (Xip251-270))	z-score [2]	z-score [3]	z-score [4]	z-score [5]
O=C1O[C@@H](c2ccccc2)[C@@H](c2ccccc2)N2[C@@H](c3ccccc3OCCO)[C@]3(C(=O)Nc4ccc(C#CC5=CCCCC5)cc43)[C@@H](C(=O)O)[C@H]12	0.364 (inactive)	0.305	-0.662	-3.14 (inactive)	-0.379 (inactive)	-0.318 (inactive)
C=C(COC)/C(=C/C[C@@H](OC(C)=O)c1cccc(OCCO)c1)c1cc(C(=O)OC)ccc1OC	-0.496 (inactive)	-0.5	-2.56	-4.24 (inactive)	-0.8 (inactive)	-0.95 (inactive)
COC(=O)C[C@H]1O[C@]2(C(=O)N(C)c3ccccc32)[C@@H](C)[C@@H]1[Si](C)(C)c1ccc(OC)cc1	-0.539 (inactive)	0.414	-2.41	-6.13 (inactive)	0.463 (inactive)	0.688 (inactive)
C[N+](C)(C)CCCCNC(=O)[C@@H]1C[C@@H]2C(=O)N3CCC[C@H]3C(=O)N2[C@@H]1c1cccc(OCCO)c1	3.4 (inactive)	0.839	-0.294	-1.2 (inactive)	-0.162 (inactive)	0.319 (inactive)
[N-]=[N+]=NCc1ccccc1C[C@]1(C(N)=O)N=C(c2ccc(OCCCO)cc2)O[C@H]1c1ccccc1CN=[N+]=[N-]	1.04 (inactive)	-0.285	-2.29	1.67 (inactive)	-0.442 (inactive)	-0.427 (inactive)
CC(C)(C)OC(=O)CC[C@@]1(C(=O)NCc2ccccc2)N=C(c2ccc(OCCCO)cc2)O[C@@H]1c1ccccc1	1.59 (inactive)	0.93	-2.25	-5.51 (inactive)	-1.17 (inactive)	-1.29 (inactive)
C=CCC(OC(C)=O)[C@@H]1[C@@H](N(Cc2ccc(-c3ccccc3)cc2)C(=O)c2ccc(-c3ccccc3)cc2)c2cc(OCCCO)ccc2N1C(=O)Cc1ccc(OC)cc1 (some centres undefined)	0.195 (inactive)	-0.126	-0.314	-1.31 (inactive)	-0.282 (inactive)	-0.47 (inactive)
CCCC=C(CCC)[C@@H](NC(=O)c1ccc(C(F)(F)F)cc1)c1ccccc1	0.177 (inactive)	0.144	-1.55	-0.261 (inactive)	0.128 (inactive)	0.29 (inactive)
Cc1ccc(S[C@]2(C(=O)NCCCN(C)C)CC(=O)N(C3CCCCC3)[C@@H]2c2ccc(CO)cc2I)cc1	-0.605 (inactive)	-0.697	-1.65	0.756 (inactive)	-0.212 (inactive)	-0.074 (inactive)
COCCOC(=O)N1C(=O)[C@@]2(c3cc(C#CCNC(N)=O)ccc31)[C@H](c1ccc(OCCO)cc1)N1[C@H](c3ccccc3)[C@H](c3ccccc3)OC(=O)[C@H]1[C@@H]2C(=O)N1CCCCCCC1	0.067 (inactive)	-0.26	-2.1	-11.3 (active)	0.174 (inactive)	0.272 (inactive)
COC(=O)Cn1c(C(=O)N2CCCC2)cc2c1C[C@H]1CN(C(=O)c3ccccc3)[C@@](Cc3ccc(OC)cc3)(C(=O)OC)[C@@H]21	0.516 (inactive)	0.518	-1.48	-3.21 (inactive)	0.847 (inactive)	0.487 (inactive)
CC(C)[Si]1(C(C)C)O[C@@H](c2ccccc2)c2cc(C3CC3)nc(-c3ccc(Oc4ccccc4)cc3)c21	-0.732 (inactive)	-0.736	-1.45	0.0985 (inactive)	-0.446 (inactive)	0.661 (inactive)
COCCOC(=O)N1C(=O)[C@@]2(c3cc(C#CCCO)ccc31)[C@H](C(=O)N1CCCCCCC1)[C@H]1C(=O)O[C@H](c3ccccc3)[C@H](c3ccccc3)N1[C@@H]2c1ccc(O)cc1	1.48 (inactive)	0.63	-0.303	-0.579 (inactive)	-0.424 (inactive)	-0.457 (inactive)
COC(=O)C1=CC(c2ccc(CO)cc2)=CC(C2CC2)N(Cc2sc3ccccc3c2Cl)C=C1C(=O)OC (centres undefined)	2.17 (inactive)	0.889	-2.13	-2.26 (inactive)	-0.288 (inactive)	-0.225 (inactive)
Cc1ccc(N2C(=O)c3ccccc3[C@](C)(C(=O)NCC(C)C)[C@@H]2c2ccc(CO)cc2)nc1	-0.223 (inactive)	-0.662	0.11	-2 (inactive)	0.341 (inactive)	0.123 (inactive)
C=CC[C@@]1(C(=O)N2CCOCC2)N=C(c2ccc(OCCCO)cc2)O[C@@H]1c1ccccc1	1.79 (inactive)	-0.526	-1.74	-5.67 (inactive)	-0.648 (inactive)	-0.241 (inactive)
COCCOC(=O)N1C(=O)[C@@]2(c3cc(C#CCNC(N)=O)ccc31)[C@H](C(=O)N1CCCCCCC1)[C@H]1C(=O)O[C@H](c3ccccc3)[C@H](c3ccccc3)N1[C@@H]2c1ccccc1OCCO	0.252 (inactive)	0.276	-1.87	3.73 (inactive)	-0.0292 (inactive)	-0.349 (inactive)

Compound	composite z-score [1]	composite z-score (XIP peptide (Xip251-270))	z-score [2]	z-score [3]	z-score [4]	z-score [5]
O=C(NCC(F)(F)F)[C@@H]1c2ccccc2C(=O)N(Cc2ccccc2Cl)[C@H]1c1ccc(CO)cc1	0.0987 (inactive)	0.0561	-0.472	-2.37 (inactive)	0.178 (inactive)	0.449 (inactive)
COC(=O)[C@@]1(Cc2ccc(OC)cc2)[C@H]2c3cc(C(=O)N(C)C)n(Cc4ccc(C)c(F)c4F)c3C[C@H]2CN1C(=O)c1ccccc1	-0.0903 (inactive)	0.465	-1.13	-1.93 (inactive)	0.758 (inactive)	0.0937 (inactive)
C=C(COC)/C(=C/C[C@@H](OC(=O)c1ccncc1)c1ccc(OCCO)cc1)c1cc(C(=O)OC)ccc1OC	1.08 (inactive)	0.749	-2.98	-4.62 (inactive)	-0.252 (inactive)	0.535 (inactive)
CN1CCC(CCCO)=CC1C1CC1 (centres undefined)	-0.289 (inactive)	-0.5	-0.548	-1.63 (inactive)	-0.734 (inactive)	-0.684 (inactive)
CCC1=C2CN(Cc3ccccc3Br)[C@@H]([C@@H](O)Cc3ccccc3)C2C=CCC1 (some centres undefined)	-0.314 (inactive)	0.509	-1.92	-7.8 (inactive)	-0.0994 (inactive)	-0.311 (inactive)
C=CCN1C(=O)[C@@]2(O[C@@H](CCn3cc([C@H](O)c4ccccc4)nn3)[C@H]([Si](C)(C)c3ccc(OC)cc3)[C@H]2C)c2cc(N3CCOC3=O)ccc21	0.0505 (inactive)	-0.52	-2.71	-4.69 (inactive)	-1.49 (inactive)	-1.43 (inactive)
C=CC[C@]1(C(=O)N2CCCCC2)N=C(c2ccc(OCCCO)cc2)O[C@H]1c1ccccc1N=[N+]=[N-]	1.01 (inactive)	0.851	-2.21	-3.92 (inactive)	-0.135 (inactive)	0.224 (inactive)
O=C1OCCC=C[C@H]2OC34C=CCN(Cc5ccccc5)C(=O)[C@H]3N(CCO)C(=O)[C@@H]4C12 (some centres undefined)	-0.525 (inactive)	-1.24	-1.92	-2.7 (inactive)	-0.618 (inactive)	-0.732 (inactive)
CC(C)N1CC=CC23O[C@@H]4/C=C\CCCOC(=O)C4[C@H]2C(=O)N(CCCCCO)[C@@H]3C1=O (some centres undefined)	-0.301 (inactive)	-1.95	-0.426	-4.61 (inactive)	-0.261 (inactive)	-0.128 (inactive)
CC(C)(C)OC(=O)CC[C@]1(C(=O)NCCN2CCOCC2)N=C(c2ccc(OCCCO)cc2)O[C@H]1c1ccccc1CN=[N+]=[N-]	1.16 (inactive)	0.58	-0.867	-4.75 (inactive)	-0.593 (inactive)	-0.6 (inactive)
CCC#CCN(Cc1ccccc1Br)[C@H](/C=C/c1ccccc1)[C@@H](O)Cc1ccccc1	-0.276 (inactive)	-0.613	-0.609	0.462 (inactive)	-0.415 (inactive)	-0.241 (inactive)
CC(C)(C)OC(=O)CC[C@]1(C(=O)N2CCCCC2)N=C(c2ccc(OCCCO)cc2)O[C@H]1c1ccccc1	1.24 (inactive)	0.814	-2.31	-4.83 (inactive)	-0.478 (inactive)	-0.787 (inactive)
COCCOC(=O)N1C(=O)[C@@]2(c3cc(C#CC4=CCCCC4)ccc31)[C@H](c1ccc(O)cc1)N1[C@H](c3ccccc3)[C@H](c3ccccc3)OC(=O)[C@H]1[C@@H]2C(=O)N1CCCCCCC1	0.505 (inactive)	0.678	-1.66	2.08 (inactive)	-0.104 (inactive)	0.0587 (inactive)
CC(=O)NCCCC[C@@H]1NC(=O)[C@H]2C[C@@H](C(=O)NCCCCCCN(C)C)[C@@H](c3ccc(O)cc3)N2C1=O	1.76 (inactive)	0.832	-1.01	-1.9 (inactive)	0.0655 (inactive)	0.0377 (inactive)
CCCC/C=C/[C@H]([C@@H](O)Cc1ccccc1)N(CC#Cc1ccccc1)Cc1ccccc1Br	0.227 (inactive)	-1.26	-0.972	0.453 (inactive)	-0.138 (inactive)	-0.0836 (inactive)
COCCOC(=O)N1C(=O)[C@@]2(c3ccccc31)[C@H](C(=O)N1CCc3cc(OC)c(OC)cc3C1)[C@H]1C(=O)O[C@H](c3ccccc3)[C@H](c3ccccc3)N1[C@@H]2c1ccccc1OCCO	0.227 (inactive)	0.741	-1.9	-0.573 (inactive)	-0.0955 (inactive)	-0.08 (inactive)
COc1cc(Cc2cc3c(c(CCc4ccccc4)n2)[Si](C(C)C)(C(C)C)OC3)cc(OC)c1OC	-0.521 (inactive)	-0.122	-2.33	-3.47 (inactive)	-0.0504 (inactive)	-0.0848 (inactive)
